# Test results as given in the supplement of paper PMC10849652.
# About 7,900 targets were measured; listed, in parts, are those with a hit and a random draw of the rest. About 0.6% of all pairs of compound and target were hits. Values without a mark were called inactive.
# Tests used:
# Assay in all cases: log2 fold change, soluble protein after heating vs DMSO (PISA); higher = thermal stabilisation; K562 cells, 10 uM, 30 min; active = over 0.2 and 3.5 SD of the protein, either way, in both replicates (recomputed)
# [1] = compound: CC[C@@H]1C(=O)N(C)c2cnc(Nc3ccc(C(=O)NC4CCN(C)CC4)cc3OC)nc2N1C1CCCC1
# Outline: (§1)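 Soluble protein was quantified by TMTpro 16plex LC-MS/MS after channel sums were equalised. It was obtained as the supernatant after 21,000xg for 90 min from pooled aliquots of K562 cells (2×10^6 cells/mL, 10 μM compound, 30 min) heated for 3 min across 48°C-58°C and extracted in PBS with 0.5% NP-40 at 4°C. Thermal stability values are relative to control samples and come from duplicates. They are given as log2 fold changes.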
# volasertib = compound: CC[C@@H]1C(=O)N(C)c2cnc(Nc3ccc(C(=O)N[C@H]4CC[C@H](N5CCN(CC6CC6)CC5)CC4)cc3OC)nc2N1C(C)C [volasertib]
# Outline: as §1
# [2] = compound: CC[C@H](C)N1C=C(C2=C(C=C(C=C21)C3=CN=C(C=C3)N4CCNCC4)C(=O)NCC5=C(C=C(NC5=O)C)C)C
# Outline: as §1
# epoxomicin = compound: CC[C@H](C)[C@@H](C(=O)N[C@@H]([C@@H](C)O)C(=O)N[C@@H](CC(C)C)C(=O)[C@]1(CO1)C)NC(=O)[C@H]([C@@H](C)CC)N(C)C(=O)C [epoxomicin]
# Outline: as §1
# [3] = compound: CCn1c(C(=O)N(C2CC2)C2CC2)cc2c3c(ncn3C)c(Nc3cc(C)n(C)n3)nc21
# Outline: as §1
# [4] = compound: CCn1cc(-c2ccnc3[nH]c(-c4cccc(CN(C)C)c4)cc23)c(-c2ccc(NC(=O)N(C)C)cc2)n1
# Outline: as §1
# [5] = compound: CN(C)CC(=O)Nc1ccc2[nH]c(=O)c3ccccc3c2c1
# Outline: as §1
# rosiglitazone = compound: CN(CCOC1=CC=C(C=C1)C[C@H]2C(=O)NC(=O)S2)C3=CC=CC=N3 (racemic) [rosiglitazone]
# Outline: as §1
# [6] = compound: CN1C2=C(C3=C1C(=O)N(N=C3)CC4=CC(=CC=C4)N)SC(=C2)S(=O)C
# Outline: as §1
# [7] = compound: CN1CCC(CNc2ccc3ncc(-c4cccc(OC(F)(F)F)c4)n3n2)CC1
# Outline: as §1
# saracatinib = compound: CN1CCN(CCOc2cc(OC3CCOCC3)c3c(Nc4c(Cl)ccc5c4OCO5)ncnc3c2)CC1 [saracatinib]
# Outline: as §1
# sotrastaurin = compound: CN1CCN(c2nc(C3=C(c4c[nH]c5ccccc45)C(=O)NC3=O)c3ccccc3n2)CC1 [sotrastaurin]
# Outline: as §1
# alvocidib = compound: CN1CC[C@H](c2c(O)cc(O)c3c(=O)cc(-c4ccccc4Cl)oc23)[C@H](O)C1 [alvocidib]
# Outline: as §1
# Tubastatin A = compound: CN1CCc2c(c3ccccc3n2Cc2ccc(C(=O)NO)cc2)C1 [Tubastatin A]
# Outline: as §1
# [8] = compound: CNC(=O)C1=CC=CC=C1NC2=NC(=NC=C2Cl)NC3=C(C=C(C=C3)N4CCOCC4)OC
# Outline: as §1
# defactinib = compound: CNC(=O)c1ccc(Nc2ncc(C(F)(F)F)c(NCc3nccnc3N(C)S(C)(=O)=O)n2)cc1 [defactinib]
# Outline: as §1
# rucaparib = compound: CNCc1ccc(-c2[nH]c3cc(F)cc4c3c2CCNC4=O)cc1 [rucaparib]
# Outline: as §1
# [9] = compound: CNc1nc(-c2ccc3c(N)n[nH]c3c2)cc(N2C[C@@H](C(=O)NC3CCCCC3)CC[C@H]2C)n1
# Outline: as §1
# encorafenib = compound: COC(=O)N[C@@H](C)CNc1nccc(-c2cn(C(C)C)nc2-c2cc(Cl)cc(NS(C)(=O)=O)c2F)n1 [encorafenib]
# Outline: as §1
# [10] = compound: COC(=O)[C@H](CCSC)NC(=O)C1=C(C=C(C=C1)NC[C@H](CS)N)C2=CC=CC=C2
# Outline: as §1
# UniProt Q01970, sequence (Q01970 whole entry, looked up): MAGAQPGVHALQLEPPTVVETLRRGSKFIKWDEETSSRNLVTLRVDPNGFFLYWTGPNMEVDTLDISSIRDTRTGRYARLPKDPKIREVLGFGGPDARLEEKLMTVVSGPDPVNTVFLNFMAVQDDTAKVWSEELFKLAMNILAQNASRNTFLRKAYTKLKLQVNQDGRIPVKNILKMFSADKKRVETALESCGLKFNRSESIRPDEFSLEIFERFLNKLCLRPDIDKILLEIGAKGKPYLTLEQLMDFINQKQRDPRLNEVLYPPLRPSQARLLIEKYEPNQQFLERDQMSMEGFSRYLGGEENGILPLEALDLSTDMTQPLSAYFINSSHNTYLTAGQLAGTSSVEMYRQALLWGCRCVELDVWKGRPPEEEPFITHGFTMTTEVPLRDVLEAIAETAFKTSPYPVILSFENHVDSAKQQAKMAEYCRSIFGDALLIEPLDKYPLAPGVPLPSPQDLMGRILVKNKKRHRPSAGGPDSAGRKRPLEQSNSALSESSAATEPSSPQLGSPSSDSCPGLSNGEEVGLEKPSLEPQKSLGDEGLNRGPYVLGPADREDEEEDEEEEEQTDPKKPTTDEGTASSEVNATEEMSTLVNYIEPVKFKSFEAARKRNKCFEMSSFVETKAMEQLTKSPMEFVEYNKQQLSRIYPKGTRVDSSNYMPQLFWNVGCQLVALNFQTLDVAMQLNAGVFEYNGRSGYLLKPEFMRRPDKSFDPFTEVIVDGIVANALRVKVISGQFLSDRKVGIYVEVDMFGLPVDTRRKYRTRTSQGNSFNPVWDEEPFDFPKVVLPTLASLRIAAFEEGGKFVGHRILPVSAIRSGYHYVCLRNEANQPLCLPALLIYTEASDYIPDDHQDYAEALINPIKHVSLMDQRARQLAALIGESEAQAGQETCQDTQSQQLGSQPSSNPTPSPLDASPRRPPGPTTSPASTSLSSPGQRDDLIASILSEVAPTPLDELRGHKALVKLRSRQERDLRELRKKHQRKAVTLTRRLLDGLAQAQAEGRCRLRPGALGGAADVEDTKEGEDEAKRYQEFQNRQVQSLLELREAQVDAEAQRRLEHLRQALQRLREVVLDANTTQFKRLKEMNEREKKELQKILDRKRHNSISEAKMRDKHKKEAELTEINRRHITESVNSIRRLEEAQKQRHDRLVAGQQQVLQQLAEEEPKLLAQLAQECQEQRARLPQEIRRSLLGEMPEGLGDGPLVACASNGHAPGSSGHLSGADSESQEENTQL
# UniProt P62333, sequence (P62333 whole entry, looked up): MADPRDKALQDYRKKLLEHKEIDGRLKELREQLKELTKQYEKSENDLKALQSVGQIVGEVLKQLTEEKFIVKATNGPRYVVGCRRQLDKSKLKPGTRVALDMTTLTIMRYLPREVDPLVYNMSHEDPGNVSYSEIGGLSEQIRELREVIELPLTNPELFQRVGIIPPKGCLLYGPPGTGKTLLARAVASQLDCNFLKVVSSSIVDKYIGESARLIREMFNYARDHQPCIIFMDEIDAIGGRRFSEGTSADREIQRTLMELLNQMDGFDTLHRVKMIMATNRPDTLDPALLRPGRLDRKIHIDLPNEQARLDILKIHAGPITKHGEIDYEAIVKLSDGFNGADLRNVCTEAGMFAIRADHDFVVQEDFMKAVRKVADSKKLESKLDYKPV
# UniProt O00231, sequence (O00231 whole entry, looked up): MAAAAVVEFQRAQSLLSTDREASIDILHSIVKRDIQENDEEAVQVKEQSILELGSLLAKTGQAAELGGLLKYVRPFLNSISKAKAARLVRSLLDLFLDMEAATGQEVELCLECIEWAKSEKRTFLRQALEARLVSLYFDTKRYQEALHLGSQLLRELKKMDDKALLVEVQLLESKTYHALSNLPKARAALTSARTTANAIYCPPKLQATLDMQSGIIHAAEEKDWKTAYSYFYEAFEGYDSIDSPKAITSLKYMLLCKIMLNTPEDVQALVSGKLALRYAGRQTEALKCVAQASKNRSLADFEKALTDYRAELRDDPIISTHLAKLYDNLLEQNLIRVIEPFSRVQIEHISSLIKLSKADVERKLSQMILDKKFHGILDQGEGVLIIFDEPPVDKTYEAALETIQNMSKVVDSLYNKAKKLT
# UniProt Q9H814, sequence (Q9H814 whole entry, looked up): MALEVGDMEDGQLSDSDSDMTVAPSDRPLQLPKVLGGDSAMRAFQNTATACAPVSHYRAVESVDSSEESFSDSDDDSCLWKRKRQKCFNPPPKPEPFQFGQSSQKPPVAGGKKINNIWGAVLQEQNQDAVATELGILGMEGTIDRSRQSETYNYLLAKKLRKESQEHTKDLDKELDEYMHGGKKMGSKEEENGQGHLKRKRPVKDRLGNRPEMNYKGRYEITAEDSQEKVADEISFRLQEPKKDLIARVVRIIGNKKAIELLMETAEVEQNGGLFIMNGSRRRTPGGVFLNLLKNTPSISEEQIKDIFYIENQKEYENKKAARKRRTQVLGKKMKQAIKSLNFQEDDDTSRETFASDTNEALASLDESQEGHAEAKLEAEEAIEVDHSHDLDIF
# UniProt Q14181, sequence (Q14181 whole entry, looked up): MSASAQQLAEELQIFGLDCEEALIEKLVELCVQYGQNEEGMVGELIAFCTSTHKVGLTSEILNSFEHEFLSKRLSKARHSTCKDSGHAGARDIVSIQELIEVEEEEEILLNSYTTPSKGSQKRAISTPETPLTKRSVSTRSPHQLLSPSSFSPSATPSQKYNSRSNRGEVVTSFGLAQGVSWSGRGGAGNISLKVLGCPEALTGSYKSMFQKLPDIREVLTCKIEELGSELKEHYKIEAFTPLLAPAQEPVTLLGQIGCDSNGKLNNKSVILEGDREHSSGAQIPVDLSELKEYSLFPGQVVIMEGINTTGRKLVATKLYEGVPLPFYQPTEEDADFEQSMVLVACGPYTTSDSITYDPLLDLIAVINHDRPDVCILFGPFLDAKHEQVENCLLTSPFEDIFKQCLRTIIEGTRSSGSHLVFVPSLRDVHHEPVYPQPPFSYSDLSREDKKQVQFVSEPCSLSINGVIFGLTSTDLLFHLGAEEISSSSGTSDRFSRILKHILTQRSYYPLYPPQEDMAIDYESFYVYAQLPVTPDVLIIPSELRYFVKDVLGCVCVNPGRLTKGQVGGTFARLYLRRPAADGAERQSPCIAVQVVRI
# UniProt Q8NCC3, sequence (Q8NCC3 whole entry, looked up): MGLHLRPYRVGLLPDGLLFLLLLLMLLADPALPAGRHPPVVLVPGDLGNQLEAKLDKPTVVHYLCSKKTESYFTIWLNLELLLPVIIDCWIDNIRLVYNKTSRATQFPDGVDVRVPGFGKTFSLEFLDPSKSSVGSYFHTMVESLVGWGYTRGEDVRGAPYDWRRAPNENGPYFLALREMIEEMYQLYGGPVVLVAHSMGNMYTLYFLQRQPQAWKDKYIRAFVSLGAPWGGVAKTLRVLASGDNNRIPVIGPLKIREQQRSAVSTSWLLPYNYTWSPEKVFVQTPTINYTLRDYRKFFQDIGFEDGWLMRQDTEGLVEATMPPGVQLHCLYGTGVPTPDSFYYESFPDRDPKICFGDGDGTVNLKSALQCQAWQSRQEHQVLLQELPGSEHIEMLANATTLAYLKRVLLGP
# UniProt Q8WWY3, sequence (Q8WWY3 whole entry, looked up): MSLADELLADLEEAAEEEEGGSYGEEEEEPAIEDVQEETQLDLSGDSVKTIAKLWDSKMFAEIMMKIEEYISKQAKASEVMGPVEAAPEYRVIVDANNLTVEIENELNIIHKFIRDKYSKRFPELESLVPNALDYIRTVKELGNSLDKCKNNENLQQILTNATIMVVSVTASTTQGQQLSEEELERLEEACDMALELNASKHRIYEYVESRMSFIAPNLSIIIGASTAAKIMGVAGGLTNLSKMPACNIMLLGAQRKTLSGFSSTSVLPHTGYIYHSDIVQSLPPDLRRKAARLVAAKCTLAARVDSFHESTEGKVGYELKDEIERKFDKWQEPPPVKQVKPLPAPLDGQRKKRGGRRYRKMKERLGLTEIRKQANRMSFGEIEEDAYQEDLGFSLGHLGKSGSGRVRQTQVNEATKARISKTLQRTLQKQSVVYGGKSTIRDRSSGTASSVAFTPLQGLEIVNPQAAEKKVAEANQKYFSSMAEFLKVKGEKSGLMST
# UniProt O00628, sequence (O00628 whole entry, looked up): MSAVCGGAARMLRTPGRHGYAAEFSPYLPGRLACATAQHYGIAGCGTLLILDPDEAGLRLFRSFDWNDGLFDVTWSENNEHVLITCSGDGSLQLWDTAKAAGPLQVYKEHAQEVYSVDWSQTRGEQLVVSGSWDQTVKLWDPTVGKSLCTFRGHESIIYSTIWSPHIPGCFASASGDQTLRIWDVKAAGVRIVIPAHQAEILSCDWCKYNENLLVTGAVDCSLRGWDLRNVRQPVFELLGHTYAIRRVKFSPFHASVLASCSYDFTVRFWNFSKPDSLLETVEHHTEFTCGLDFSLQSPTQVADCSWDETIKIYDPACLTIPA
Target,log2 fold change [1],log2 fold change (volasertib),log2 fold change [2],log2 fold change (epoxomicin),log2 fold change [3],log2 fold change [4],log2 fold change [5],log2 fold change (rosiglitazone),log2 fold change [6],log2 fold change [7],log2 fold change (saracatinib),log2 fold change (sotrastaurin),log2 fold change (alvocidib),log2 fold change (Tubastatin A),log2 fold change [8],log2 fold change (defactinib),log2 fold change (rucaparib),log2 fold change [9],log2 fold change (encorafenib),log2 fold change [10]
PEX7 (UniProt O00628),0.038,0.005,-0.027,0.075,-0.044,-0.01,0.091,-0.045,-0.067,0.023,0.045,0.06,-0.023,0.061,0.005,-0.005,-0.047,0.03,-0.023,-0.039
PSMD11 (UniProt O00231),0.011,0.187,0.036,-0.262,-0.016,0,0,-0.016,0.018,0.053,-0.065,-0.051,0.051,0.077,0.013,0.059,0.039,0.041,0.042,-0.05
PSMC6 (UniProt P62333),0.033,0.178,-0.021,-0.312 (active),-0.012,0.029,-0.03,-0.038,0.009,0.018,-0.01,0.015,0.09,-0.025,-0.003,0.079,0.04,0.009,0.035,0.026
PRPF31 (UniProt Q8WWY3),-0.113,-0.548 (active),0.172,0.049,-0.058,-0.079,0.181,0.104,-0.041,-0.348,-0.093,-0.15,-0.193,0.144,-0.033,-0.456 (active),-0.068,0.033,0.011,-0.037
PRKACA (UniProt P17612),-0.028,-0.046,0.068,-0.072,-0.048,-0.058,0,0.033,-0.003,0.085,0.002,-0.117,-0.012,0.054,-0.104,-0.015,0.061,0.077,0.01,0.072
PITRM1 isoform 2 (UniProt Q5JRX3),0.048,0.489 (active),0.166,-0.029,0.074,-0.084,0.023,0.03,-0.124,-0.189,-0.016,-0.045,-0.022,0.009,-0.027,-0.034,-0.051,0.09,-0.032,-0.005
POLA1 (UniProt P09884),-0.048,-0.466 (active),0.059,0.045,-0.014,-0.089,0.032,0.046,-0.012,-0.163,0.006,-0.096,-0.163,0.025,0.079,-0.156,-0.126,-0.016,-0.005,-0.035
PDCD2L (UniProt Q9BRP1),-0.201,-0.435 (active),0.017,0.07,-0.107,-0.171,0.038,0.018,-0.038,-0.073,-0.072,-0.148,-0.077,0.048,0,-0.068,0.038,-0.031,0.127,-0.007
PLCB3 (UniProt Q01970),-0.05,-0.037,0.044,0.009,0.026,-0.08,0.02,0.058,-0.009,-0.246 (active),-0.044,-0.039,-0.02,-0.027,0.023,-0.074,-0.015,-0.045,0.004,-0.083
PLA2G15 (UniProt Q8NCC3),-0.084,-0.166,0.026,0.01,-0.017,0.005,0.006,0.027,0.043,-0.076,-0.052,-0.095,0.028,0.036,0.065,0.012,-0.064,-0.036,0.176,-0.018
PRKCG (UniProt P05129),-0.253,-0.062,0.058,0.086,-0.078,-0.117,0.058,0.044,0.093,-0.176,0.011,-0.373,-0.076,-0.025,0.088,-0.015,-0.021,-0.164,0.19,-0.02
PSMD3 (UniProt O43242),0.039,0.133,0,-0.337 (active),0.01,0.02,-0.01,-0.01,0.027,0.067,-0.06,-0.015,0.022,0.016,0.007,0.083,0.037,0.051,0.031,0.003
POLR2D (UniProt O15514),0.206,0.135,-0.017,0.17,0.11,0.043,-0.02,-0.02,-0.101,0.056,0.064,0.015,0.22,-0.064,-0.114,0.165,0.056,0.026,0.003,-0.038
POLA2 (UniProt Q14181),-0.114,-0.328 (active),0.051,0.022,-0.008,-0.109,0.1,0.061,-0.057,-0.22,0.035,-0.055,-0.15,0.051,0.096,-0.254,-0.125,0.039,0.06,-0.038
PSMD6 (UniProt Q15008),0.09,0.18,0.01,-0.247,-0.009,0.063,-0.023,-0.029,0.029,0.061,-0.044,-0.035,0.056,0.025,0.013,0.046,0.051,0.062,0.056,-0.021
PHAX (UniProt Q9H814),-0.03,-0.106,0.027,-0.041,0.014,0.111,0.011,-0.007,-0.054,0.042,0.013,0.001,-0.15,0.003,-0.028,-0.138,-0.031,-0.037,-0.034,0.037
